Source: PubChem BioAssay (NCI)
This is part of a sample that, as a whole, favours compounds with a hit. Of some 83,000 tested, about 20% had one in any assay.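 Treatment: one concentration, 48 hours, 96-well format. Scoring: percent growth, with anything below 10 considered active.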 A number with no mark means an inactive call. The source made the active and inactive calls.

Experiments:
Assay in all cases: NCI-60 one-dose screen, 48 h (100 = growth as untreated, 0 = no growth, -100 = all killed)
Details in all cases: 10 µM unless noted
T-47D breast = tested on: T-47D breast
BT-549 breast = tested on: BT-549 breast
MDA-MB-435 melanoma = tested on: MDA-MB-435 melanoma
SW-620 colon = tested on: SW-620 colon
MCF7 breast = tested on: MCF7 breast
HCT-116 colon = tested on: HCT-116 colon
HCC-2998 colon = tested on: HCC-2998 colon
KM12 colon = tested on: KM12 colon

SMILES	growth (T-47D breast)	growth (BT-549 breast)	growth (MDA-MB-435 melanoma)	growth (SW-620 colon)	growth (MCF7 breast)	growth (HCT-116 colon)	growth (HCC-2998 colon)	growth (KM12 colon)
C#C[C@]1(O)CC[C@H]2[C@@H]3CC=C4c5sc(-c6ccc7c(c6)OCO7)nc5CC[C@]4(C)[C@H]3CC[C@@]21C	41.5%	26.1%	-6.66% (active)	2.53% (active)	-1.98% (active)	-9.63% (active)	34%	14%
Fc1ccc(-c2cc3nc(C(Cl)Cl)nc(-c4ccco4)n3n2)cc1	7.31% (active)	82.4%	-1.86% (active)	3.29% (active)	-8.71% (active)	-36.8% (active)	-69.1% (active)	-24.5% (active)
Oc1ccc(CSc2nnc(-c3ccc(Cl)cc3)n2-c2ccccc2)c2cccnc12	48.9%	35.7%	17.1%	23.9%	9.16% (active)	13.3%	32.8%	21.3%
CCCCCCCn1cc2c(NCCc3ccccc3)ncnc2n1	94.5%	100%	96.6%	92.8%	86.9%	96.6%	116%	97%
CC(C)(C)CC(C)(C)n1nnnc1C(Nc1nccs1)c1cc2cccc3ccc4cccc1c4c32 (stereo unspecified)	75.4%	91.6%	102%	101%	75.3%	97.7%	103%	99.5%
COc1ccc(-c2nc(C(Cl)Cl)nc3cc(-c4ccccc4)nn23)cc1	45.8%	38.4%	-30.3% (active)	-23.9% (active)	29.3%	1.5% (active)	-37.8% (active)	-2.28% (active)
O=S(=O)(NCCCNc1nccc(-c2[nH]c(-c3ccccc3)nc2-c2ccc(Cl)c(O)c2)n1)c1cccc2ccccc12	21.9%	46%	16.6%	34.1%	16.4%	16.3%	70%	21.5%
C[C@@H]1C[C@H]2C(=O)O[C@@H](C)C(NC(=O)[C@H](Cc3cc(F)cc(F)c3)NC(=O)Nc3ccc(C4CC4)cc3F)C(=O)N3CCC[C@H]3C(=O)N3CCCC[C@H]3C(=O)N[C@@H](CO)C(=O)N2C1 (stereo partly specified)	21.7%	27.6%	17.9%	35.8%	16.1%	10.6%	24%	38%
CNC(=O)c1cc(Oc2ccc3nc(NC(=O)c4cc(N5CCOCC5)cc(C(F)(F)F)c4)sc3c2)ccn1	74.2%	88.1%	67.8%	107%	75.5%	63.1%	114%	71.3%
COc1cc(-c2nc3sccn3c2-c2ccnc(S(C)(=O)=O)n2)ccc1F	97.9%	92.2%	91.5%	99%	84.1%	103%	100%	102%
Cc1nn(-c2ccccc2)c2ncnc(N/N=C/c3ccccc3)c12	75%	97.4%	96.9%	107%	80.4%	98.1%	115%	80.9%
COc1c(N2CC3CCCNC3C2)c(F)cc2c(=O)c(C(=O)N/N=C/c3ccc(Br)cc3)cn(C3CC3)c12 (stereo unspecified)	84.3%	114%	84.7%	89.6%	52.4%	50.5%	92.2%	97.3%
N#Cc1cccc(NC(=O)c2cc(-c3ccc(F)cc3F)ccc2O)c1	7.54% (active)	-0.215% (active)	2.73% (active)	13.4%	2.47% (active)	5.45% (active)	22.7%	2.94% (active)
Cc1ccc(-c2nn(-c3ccccc3)cc2/C=C/C(=O)c2ccc(NC(=O)CCCCCCC(=O)NO)cc2)cc1	58.5%	108%	67.9%	75.1%	71.4%	33.6%	83.1%	78.2%
CC(=O)c1cc(C(=O)N2c3ccccc3Sc3ccccc32)n2ccc3ccccc3c12	27.5%	37%	0.748% (active)	26.3%	17.8%	24.4%	74.9%	31.7%
COc1cccc2cc(-c3cc4ccccc4[nH]3)/c(=N\NC(=O)c3ccc(Cl)cc3)oc12	13.3%	58.3%	44.7%	38.3%	8.32% (active)	21.8%	69%	28.2%
COC(=O)C1(C)CCC[C@]2(C)[C@H]3C[C@H]4C(C(C)C)=C[C@]3(CC[C@@H]12)[C@H]1[C@@H]4[C@@H](OC(=O)c2ccco2)CC[C@@H]1OC(=O)c1ccco1 (stereo partly specified)	98.9%	99.8%	104%	102%	98.3%	110%	108%	105%
NC(N)=Nc1ccc(Oc2cccc(Nc3ccc(Cl)c(C(F)(F)F)c3)c2)cc1	35.3%	77%	32.3%	30.2%	11.3%	27.5%	20.3%	7.04% (active)
C=C(C=O)[C@@H]1CC[C@]2(C)[C@H](C(=O)C=C3[C@H]4C[C@](C)(C(=O)OC)CC[C@]4(C)CC[C@]32C)[C@@]1(C)CCC#N	19.3%	13.8%	-12.2% (active)	4.74% (active)	2.5% (active)	-56% (active)	-73% (active)	3.36% (active)
CC(C)C[C@@H]1N[C@@]2(C(=O)Nc3ccccc32)[C@@H](c2ccc(F)cc2)[C@@H]1C(=O)c1ccc(O)cc1	76.5%	113%	102%	101%	92.5%	86.7%	108%	96.1%
C=CCN(C)S(=O)(=O)/N=C1\NC(=O)NC1=C(Cl)Cl	55.1%	89.1%	34.4%	-61.9% (active)	11.9%	1.54% (active)	40.1%	7.25% (active)
Cc1ccc(-n2cc(/C=C/C(=O)c3ccc(O)cc3)c(-c3ccc(S(C)(=O)=O)cc3)n2)cc1	73.5%	70.9%	1.81% (active)	34%	24.8%	26.6%	104%	38.3%
C=C1CC[C@@H]2[C@](C)(CO)[C@H](O)CC[C@@]2(C)[C@@H]1C/C(O)=C1\CCOC1=O	96.6%	109%	94.6%	94.9%	77%	95.4%	104%	111%
COc1ccc(C2CC(c3cccc(Nc4nc(Cl)nc5cc(OC)c(OC)cc45)c3)=Nc3c(N)nc(N)nc3N2)cc1 (stereo unspecified)	81.7%	81.4%	83.5%	74%	74.4%	46.3%	83.4%	57.1%
COc1ccc(-c2cc(-c3ccc(Cl)cc3)c(C#N)c(=O)n2Cc2ccc(C(=O)O)cc2)cc1	48.7%	62.8%	21.1%	94.8%	33.3%	77.7%	95.6%	43.2%
NC(N)=Nc1ccc(Oc2cccc(Nc3ccc(Cl)cc3)c2)cn1	26.1%	65.7%	14.3%	-71.8% (active)	-76.7% (active)	-73.4% (active)	-89.1% (active)	-92.6% (active)
CCCCCc1ccc(S(=O)(=O)Nc2cc(-c3csc(NC(=O)CN4CCN(CCO)CC4)n3)ccc2OC)cc1	26.8%	88.7%	-48.6% (active)	1.64% (active)	6.28% (active)	-13.2% (active)	-23.4% (active)	61.2%
